Experiment [1] in a line: qHTS of pediatric cancer cell lines to identify multiple opportunities for drug repurposing: Primary screen for DAOY cells (AID 1347090). Note: nearly all actives have a fitted effect of over 55% in size. Note: potency is the fitted concentration of half-maximal effect. The procedure, abridged:
(§1)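 Viability measured as metabolically active cells via CellTiter-Glo luminescence following 48 hours of compound exposure, 11-point dilutions in confirmatory testing. 500-1,000 cells/well plated 5 hours before dosing; controls were DMSO and 2.3 µM bortezomib.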

Experiment [2] can be described thus: qHTS of pediatric cancer cell lines to identify multiple opportunities for drug repurposing: Primary screen for SJ-GBM2 cells (AID 1347091). Note: potency is the fitted concentration of half-maximal effect. The gist of the method: as §1
A general note: qHTS replaces the single test concentration by a dilution series.

Experiment [3] can be described thus: qHTS of pediatric cancer cell lines to identify multiple opportunities for drug repurposing: Primary screen for A673 cells (AID 1347092). Note: nearly all actives have a fitted effect of over 45% in size. Note: potency is the fitted concentration of half-maximal effect. The procedure, abridged:
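48 h compound exposure, A673, 500-1,000 cells/well, 37 degrees C/5% CO2. MIPE: 11-point, 0.78 nM-46 µM; NPC: 8-point, 0.59 nM-46 µM (final). Readout CellTiter-Glo luminescence after 15 min RT.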

A short description of experiment [4]: qHTS of pediatric cancer cell lines to identify multiple opportunities for drug repurposing: Primary screen for BT-37 cells (AID 1347094). Note: potency is the fitted concentration of half-maximal effect. The gist of the method: (§2)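 Quantitative HTS format: each compound titrated (MIPE 11 points from 0.78 nM, NPC 8 points from 0.59 nM) onto cells plated 5 hours earlier. After 48 h at 37 degrees C, CellTiter-Glo luminescence was recorded.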

Experiment [5] is described as follows: qHTS of pediatric cancer cell lines to identify multiple opportunities for drug repurposing: Primary screen for NB-EBc1 cells (AID 1347095). Note: potency is the fitted concentration of half-maximal effect. The gist of the method: as §2
Experiment [6] can be described thus: qHTS of pediatric cancer cell lines to identify multiple opportunities for drug repurposing: Primary screen for SK-N-SH cells (AID 1347098). Note: nearly all actives have a fitted effect of over 65% in size. Note: potency is the fitted concentration of half-maximal effect. The procedure, abridged: (§3)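 Cells (500-1,000/well) rested 5 h, then received compounds for 48 h; metabolically active cells were measured by CellTiter-Glo luminescence. Final concentrations spanned up to 46 µM (MIPE, 11-point) or 0.59 nM-46 µM (NPC, 8-point) in primary screens, 11-point in follow-ups.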

Experiment [7] is described as follows: qHTS of pediatric cancer cell lines to identify multiple opportunities for drug repurposing: Primary screen for RD cells (AID 1347104). Note: nearly all actives have a fitted effect of over 55% in size. Note: potency is the fitted concentration of half-maximal effect. The gist of the method: as §2
The nature of experiment [8]: qHTS of pediatric cancer cell lines to identify multiple opportunities for drug repurposing: Primary screen for MG 63 (6-TG R) cells (AID 1347105). Note: nearly all actives have a fitted effect of over 50% in size. Note: potency is the fitted concentration of half-maximal effect. The gist of the method:
as §2

The nature of experiment [9]: qHTS of pediatric cancer cell lines to identify multiple opportunities for drug repurposing: Primary screen for control Hh wild type fibroblast cells (AID 1347106).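 Note: series mostly up to about 46 µM; a drop in luminescence marks cytotoxicity and a rise apparent proliferation; nearly all actives have a fitted effect of over 55% in size.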 The procedure, abridged: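 Cells (500-1,000/well) in growth media were settled 5 h at 37 degrees C, then given compounds for 48 h. Viability was read as CellTiter-Glo luminescence. Primary runs used MIPE at 11 points (0.78 nM-46 µM) and NPC at 8 points (0.59 nM-46 µM); follow-ups used 11 points.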

The nature of experiment [10]: qHTS of pediatric cancer cell lines to identify multiple opportunities for drug repurposing: Confirmatory screen for NB1643 cells (AID 1347109). Note: nearly all actives have a fitted effect of over 45% in size. Note: potency is the fitted concentration of half-maximal effect. The gist of the method: (§4)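 Viability after 48 h compound treatment at 37C, 500-1,000 cells/well, read as ATP luminescence with CellTiter-Glo. Primary screens used 11-point (MIPE, 0.78 nM-46 µM) or 8-point (NPC, 0.59 nM-46 µM) final concentrations; follow-up screens used 11-point dilutions.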

The nature of experiment [11]: qHTS of pediatric cancer cell lines to identify multiple opportunities for drug repurposing: Primary screen for U-2 OS cells (AID 1347096). Note: nearly all actives have a fitted effect of over 50% in size. Note: potency is the fitted concentration of half-maximal effect. The gist of the method: as §4
Experiment [12] is described as follows: qHTS of pediatric cancer cell lines to identify multiple opportunities for drug repurposing: Primary screen for NB1643 cells (AID 1347099). Note: nearly all actives have a fitted effect of over 50% in size. Note: potency is the fitted concentration of half-maximal effect. The gist of the method:
as §2

Experiment [13] can be described thus: qHTS of pediatric cancer cell lines to identify multiple opportunities for drug repurposing: Primary screen for LAN-5 cells (AID 1347100). Note: potency is the fitted concentration of half-maximal effect. The procedure, abridged: as §4
Experiment [14] in a line: qHTS of pediatric cancer cell lines to identify multiple opportunities for drug repurposing: Primary screen for Rh18 cells (AID 1347102). Note: nearly all actives have a fitted effect of over 65% in size. Note: potency is the fitted concentration of half-maximal effect. The gist of the method:
as §4

Experiment [15] can be described thus: qHTS of pediatric cancer cell lines to identify multiple opportunities for drug repurposing: Primary screen for Rh30 cells (AID 1347107). Note: nearly all actives have a fitted effect of over 75% in size. Note: potency is the fitted concentration of half-maximal effect. The gist of the method: as §4
Experiment [16] can be described thus: qHTS of pediatric cancer cell lines to identify multiple opportunities for drug repurposing: Primary screen for OHS-50 cells (AID 1347103). Note: nearly all actives have a fitted effect of over 40% in size. Note: potency is the fitted concentration of half-maximal effect. The gist of the method: as §3
Experiment [17] in a line: qHTS of pediatric cancer cell lines to identify multiple opportunities for drug repurposing: Primary screen for Rh41 cells (AID 1347108). Note: nearly all actives have a fitted effect of over 70% in size. Note: potency is the fitted concentration of half-maximal effect. The gist of the method:
as §2

The nature of experiment [18]: qHTS of pediatric cancer cell lines to identify multiple opportunities for drug repurposing: Primary screen for Saos-2 cells (AID 1347097). Note: nearly all actives have a fitted effect of over 40% in size. Note: potency is the fitted concentration of half-maximal effect. The gist of the method: as §2
The nature of experiment [19]: qHTS of pediatric cancer cell lines to identify multiple opportunities for drug repurposing: Primary screen for BT-12 cells (AID 1347101). Note: nearly all actives have a fitted effect of over 25% in size. Note: potency is the fitted concentration of half-maximal effect. The procedure, abridged: as §3
The nature of experiment [20]: qHTS of pediatric cancer cell lines to identify multiple opportunities for drug repurposing: Primary screen for SK-N-MC cells (AID 1347093). Note: potency is the fitted concentration of half-maximal effect. The gist of the method:
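Metabolically active cells were quantified by ATP-dependent luminescence (CellTiter-Glo, 15 min at room temperature) following 48 h treatment. Cells had been plated at 500-1,000 per well and settled for 5 h beforehand.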

Inconclusive results are not listed. Activity calls are given as the source filed them. Calls come from the whole dose curve; as a rule, active = well fitted curve in the direction sought with a large enough effect; inconclusive = small, poorly fitted or top-dose-only effect, or another doubt; inactive = no such curve, though single readings can be large; an effect the other way counts as inactive or inconclusive.

On to `CO[C@H]1/C=C\O[C@@]2(C)Oc3c(C)c(O)c4c(O)c(c5c(nc6cc(C)ccn65)c4c3C2=O)NC(=O)C(C)=CC=C[C@H](C)[C@H](O)[C@@H](C)[C@@H](O)[C@@H](C)[C@H](OC(C)=O)[C@H]1C`, for which the Potency entry in experiment [1], in experiment [2], in experiment [3], in experiment [4], in experiment [5] and in [6] was “inactive” throughout. Besides, the Potency result in experiment [7], in experiment [8], in experiment [9] and in [10] was “inactive” each time.
In the case of `Nc1nc(Cl)nc2c1ncn2[C@@H]1O[C@H](CO)[C@@H](O)[C@H]1F`, the Potency in experiment [1] is 0.0372 µM (active); in [2], 0.001 µM (active); in experiment [3], 0.0296 µM (active); in experiment [4], 0.0485 µM (active); in experiment [5], 0.001 µM (active); in experiment [12] it was 3.72 µM (active). For the same compound, the results for the Potency in experiment [13] and in [8] were 0.0372 µM (active) and 1.18 µM (active), respectively. The Potency entry in experiment [11], in experiment [14], in experiment [9] and in experiment [15] was “inactive” in each case.
Turning to `C[C@H]1COC2=C1C(=O)C(=O)c1c2ccc2c1CCCC2(C)C`, the Potency result in experiment [1], in [3], in experiment [11], in experiment [6], in experiment [13] and in [14] was “inactive” in each case. Further, the Potency entry in [16], in experiment [7], in [8], in experiment [9] and in experiment [15] was “inactive” each time. Also, in experiment [2], the Potency was 20.9 µM (active).
`COC(=O)[C@H](c1ccccc1Cl)N1CCc2sccc2C1`: the Potency result in [1], in experiment [2], in [5], in experiment [11], in [13] and in experiment [14] was “inactive” throughout. In addition, the Potency entry in experiment [8], in experiment [9], in experiment [15], in [17] and in [10] was “inactive” in each case. For the same compound, the Potency in experiment [3] is 1.48 µM (active).
Take `CC(C)C[C@@H](N)[C@H](O)C(=O)N[C@H](C(=O)N[C@H](C(=O)N[C@@H](CC(=O)O)C(=O)O)C(C)C)C(C)C`: the Potency result in experiment [1], in experiment [2], in experiment [3], in experiment [4], in experiment [11] and in experiment [18] was “inactive” in each case. Also, the Potency entry in experiment [13], in experiment [19], in experiment [14], in [16], in [7] and in experiment [8] was “inactive” in each case. Further, the Potency result in [9] is “inactive”. Also, the Potency in experiment [6] is 24.1 µM (active).
For the compound `COc1nc(C)cnc1NS(=O)(=O)c1cccnc1-c1ccc(-c2nnco2)cc1`, the Potency entry in experiment [1], in experiment [2], in experiment [3], in experiment [4], in experiment [5] and in experiment [11] was “inactive” throughout. Moreover, the Potency result in experiment [13], in experiment [19], in experiment [14], in experiment [16], in experiment [7] and in experiment [8] was “inactive” each time. The Potency entry in experiment [15] is “inactive”.
`CCOC(=O)[C@H]1O[C@H]1C(=O)N[C@@H](CC(C)C)C(=O)NCCC(C)C`: the Potency result in [1], in [2], in experiment [4], in experiment [5], in experiment [11] and in [6] was “inactive” each time. In addition, the Potency result in [19], in experiment [14], in experiment [16], in experiment [8] and in experiment [9] was “inactive” in each case. For the same compound, in experiment [3], the Potency was 18.7 µM (active).
For the compound `COc1ccnc(CS(=O)c2nc3ccc(OC(F)F)cc3[nH]2)c1OC` (stereo not drawn), the Potency entry in experiment [1], in [2], in [3], in experiment [4], in [5] and in [11] was “inactive” in each case. Further, the Potency entry in experiment [18], in experiment [6], in experiment [13], in [19], in experiment [14] and in experiment [16] was “inactive” in each case. The Potency result in experiment [7], in experiment [8], in experiment [9], in experiment [15] and in experiment [17] was “inactive” each time.
Consider `CC(C)(CO)[C@@H](O)C(=O)NCCC(=O)O`, for which the Potency result in [1], in [2], in [20], in experiment [4], in experiment [5] and in experiment [11] was “inactive” in each case. The Potency entry in experiment [18], in experiment [6], in experiment [13], in experiment [19], in [14] and in [16] was “inactive” throughout. The Potency entry in experiment [7], in experiment [8], in experiment [15] and in [17] was “inactive” throughout.
As to `C[C@@H]1O[C@@H](O[C@H]2CC[C@@]3(C)[C@H](CC[C@@H]4[C@H]3C[C@@H](O)[C@]3(C)[C@@H](C5=CC(=O)OC5)CC[C@]43O)C2)C[C@H](O)[C@@H]1O[C@H]1C[C@H](O)[C@H](O[C@H]2C[C@H](O)[C@@H](O)[C@@H](C)O2)[C@H](C)O1` (stereo in doubt), the Potency was 0.27 µM (active) in [1]; 0.121 µM (active) in experiment [2]; 0.171 µM (active) in experiment [3]; 0.112 µM (active) in [4]; 0.303 µM (active) in [5]; 0.34 µM (active) in experiment [11]. Also, the Potency is 0.429 µM (active) in experiment [12]; 0.241 µM (active) in experiment [13]; 0.14 µM (active) in [19]; 0.14 µM (active) in experiment [16]; 0.121 µM (active) in experiment [7]; 0.0679 µM (active) in experiment [8]. For the same compound, the Potency in [17] is 0.171 µM (active); in [10] it was 0.339 µM (active).
On to `COc1cc(Nc2nc3ccccc3nc2NS(=O)(=O)c2ccc(NC(=O)c3ccc(C)c(OC)c3)cc2)cc(OC)c1`, for which the Potency in experiment [1], in experiment [2] and in [3] was 23.5 µM (active) each time. The Potency entry in experiment [12], in [13] and in experiment [14] was “inactive” in each case.
Turning to `c1ccc(CNc2nc(N3CCOc4ccccc43)nc3c2CCCC3)cc1`, the Potency result in experiment [1], in experiment [3], in experiment [11], in [7], in experiment [8] and in experiment [9] was “inactive” in each case. Also, in experiment [15], the Potency entry is “inactive”. Besides, the Potency in experiment [2] and in [12] was 23.5 µM (active) throughout.
`NC(=O)c1noc([C@H](CCCC2CCCCC2)CC(=O)NO)n1`: the Potency was 14.8 µM (active) in experiment [1]; 18.7 µM (active) in experiment [2]; 9.35 µM (active) in experiment [3]; 21.7 µM (active) in experiment [4]; 18.7 µM (active) in experiment [12]; 14.8 µM (active) in [13]. The Potency in experiment [14] is 13.2 µM (active); in experiment [16], 7.69 µM (active); in experiment [15], 18.7 µM (active); in experiment [17], 14.8 µM (active). Also, the Potency entry in experiment [11] and in experiment [9] was “inactive” in each case.
As for `CC1(COc2ccc3c(c2)ncn3-c2ccc3cccc(N4CCC(N)CC4)c3n2)COC1`, the Potency is 0.0469 µM (active) in experiment [1]; 5.26 µM (active) in experiment [2]; 0.001 µM (active) in experiment [20]; 0.001 µM (active) in [4]; 0.001 µM (active) in [5]; 29.6 µM (active) in experiment [11]. Besides, the Potency was 16.6 µM (active) in experiment [18]; 0.001 µM (active) in [13]; 6.11 µM (active) in experiment [19]; 10.5 µM (active) in experiment [14]; 13.7 µM (active) in experiment [16]; 0.59 µM (active) in experiment [7]. The Potency entry in experiment [6] and in experiment [15] was “inactive” throughout.

(Values after PubChem BioAssay (NCATS).)
